From PubChem BioAssay AID1159580 (chemical genetic matrix, 2015)
Several values for one entry are separate records, joined by “and”; a condition that tells them apart may be missing. Equal values may be shown once. The campaign covered roughly 5,500 compounds. About 2,000 (36%) were called active. Roughly 18% stayed inconclusive and do not appear here. The list shows a part of the results. Values without a mark were called inactive. No stated cut-off is given here; in the data, active means normalized growth mostly below about 0.91 (no sharp cut-off); inconclusive means no clear call, values can overlap the other calls; inactive means mostly above about 0.92.

Experiment: chemical genetic growth profiling, strain panel (AID 1159580);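 further: tested at 20 µM; growth read once vehicle control cultures reached saturation at 30 °C; 1 = growth at the plate median or of vehicle wells; lower values mean less growth of the strain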
Settings: S. cerevisiae deletion strains, growth OD

## O=C(Nc1ccc([N+](=O)[O-])cc1Cl)c1cc(Cl)ccc1O
Locus YAL021C, strain ccr4, hits give low values
  normalized growth: 0.798 (active)
Locus YAL026C, strain drs2, hits give low values
  normalized growth: 0.931
Locus YAL030W, strain snc1, hits give low values
  normalized growth: 0.937
Locus YAL040C, strain CLN3, hits give low values
  normalized growth: 0.969
Locus YBL061C, strain skt5, hits give low values
  normalized growth: 0.818 (active)
Locus YBR009C, strain hhf1, hits give low values
  normalized growth: 0.896 (active)
Locus YBR021W, strain FUR4, hits give low values
  normalized growth: 0.898
Locus YBR023C, strain chs3, hits give low values
  normalized growth: 0.757 (active)
Locus YBR171W, strain sec66, hits give low values
  normalized growth: 1.01
Locus YBR229C, strain ROT2, hits give low values
  normalized growth: 0.991
Locus YBR231C, strain swc5, hits give low values
  normalized growth: 0.69 (active)
Locus YBR279W, strain paf1, hits give low values
  normalized growth: 0.748 (active)
Locus YCL011C, strain gbp2, hits give low values
  normalized growth: 0.944
Locus YCL016C, strain dcc1, hits give low values
  normalized growth: 0.458 (active)
Locus YCL029C, strain bik1, hits give low values
  normalized growth: 1.15 [resistant] (active)
Locus YCL061C, strain MRC1 (second series), hits give low values
  normalized growth: 0.999
Locus YCL069W, strain vba3, hits give low values
  normalized growth: 0.959
Locus YCR088W, strain abp1, hits give low values
  normalized growth: 0.97
Locus YDL005C, strain med2, hits give low values
  normalized growth: 1.09 [resistant] (active)
Locus YDL035C, strain GPR1, hits give low values
  normalized growth: 0.856 (active)
Locus YDL040C, strain nat1, hits give low values
  normalized growth: 0.681 (active)
Locus YDL074C, strain BRE1, hits give low values
  normalized growth: 0.895
Locus YDL101C, strain DUN1, hits give low values
  normalized growth: 0.983
Locus YDL185W, strain tfp1, hits give low values
  normalized growth: 1.01
Locus YDL192W, strain arf1, hits give low values
  normalized growth: 1.01
Locus YDR001C, strain nth1, hits give low values
  normalized growth: 0.989
Locus YDR069C, strain doa4, hits give low values
  normalized growth: 1.03
Locus YDR101C, strain arx1, hits give low values
  normalized growth: 1.22 [resistant] (active)
Locus YDR137W, strain rgp1, hits give low values
  normalized growth: 0.18 (active)
Locus YDR150W, strain NUM1, hits give low values
  normalized growth: 0.878 (active)
Locus YDR159W, strain sac3, hits give low values
  normalized growth: 0.785 (active)
Locus YDR162C, strain NBP2, hits give low values
  normalized growth: 0.832 (active)
Locus YDR195W, strain ref2
  normalized growth: 1.24 [resistant] (active)
Locus YDR297W, strain sur2, hits give low values
  normalized growth: 0.938
Locus YDR318W, strain mcm21, hits give low values
  normalized growth: 1.03
Locus YDR334W, strain swr1, hits give low values
  normalized growth: 0.981
Locus YDR335W, strain msn5, hits give low values
  normalized growth: 0.997
Locus YDR363W, strain ESC2, hits give low values
  normalized growth: 0.95
Locus YDR388W, hits give low values
  normalized growth: 0.989
Locus YDR392W, strain spt3, hits give low values
  normalized growth: 0.828
Locus YDR502C, strain sam2, hits give low values
  normalized growth: 1.02
Locus YEL003W, strain gim4, hits give low values
  normalized growth: 1.07
Locus YEL037C, strain rad23, hits give low values
  normalized growth: 1.01
Locus YEL061C, strain CIN8 (second series), hits give low values
  normalized growth: 1
Locus YEL061C, strain CIN8, hits give low values
  normalized growth: 0.965
Locus YER002W, strain NOP16, hits give low values
  normalized growth: 0.884 (active)
Locus YER015W, strain faa2, hits give low values
  normalized growth: 0.901 (active)
Locus YER016W, strain bim1, hits give low values
  normalized growth: 0.772 (active)
Locus YER110C, hits give low values
  normalized growth: 0.934
Locus YER111C, strain swi4, hits give low values
  normalized growth: 1.16 [resistant] (active)
Locus YER155C, strain BEM2 (second series), hits give low values
  normalized growth: 0.985
Locus YER155C, strain BEM2, hits give low values
  normalized growth: 0.99
Locus YER167W, strain BCK2, hits give low values
  normalized growth: 0.929
Locus YFR010W, strain ubp6, hits give low values
  normalized growth: 0.959
Locus YGL078C, strain dbp3, hits give low values
  normalized growth: 1.01
Locus YGL086W, strain mad1, hits give low values
  normalized growth: 0.954
Locus YGL167C, strain pmr1, hits give low values
  normalized growth: 0.606 (active)
Locus YGL173C, strain kem1, hits give low values
  normalized growth: 0.994
Locus YGL227W, strain vid30, hits give low values
  normalized growth: 0.997
Locus YGL240W, strain doc1, hits give low values
  normalized growth: 0.6 (active)
Locus YGL248W, strain PDE1, hits give low values
  normalized growth: 0.932
Locus YGL253W, strain hxk2, hits give low values
  normalized growth: 0.933
Locus YGR078C, strain PAC10, hits give low values
  normalized growth: 0.948
Locus YGR135W, strain pre9, hits give low values
  normalized growth: 1.03
Locus YGR252W, strain gcn5, hits give low values
  normalized growth: 1.01
Locus YHR013C, strain ard1, hits give low values
  normalized growth: 0.627 (active)
Locus YHR027C, strain rpn1, hits give low values
  normalized growth: 0.944
Locus YHR030C, strain SLT2, hits give low values
  normalized growth: 0.922 and 0.995
Locus YHR079C, strain IRE1 (second series), hits give low values
  normalized growth: 1.14 [resistant] (active)
Locus YHR079C, strain IRE1, hits give low values
  normalized growth: 0.981
Locus YHR094C, strain hxt1, hits give low values
  normalized growth: 1.05
Locus YHR129C, strain ARP1, hits give low values
  normalized growth: 0.944
Locus YHR142W, strain chs7, hits give low values
  normalized growth: 0.967
Locus YHR200W, strain rpn10, hits give low values
  normalized growth: 1
Locus YIL066C, strain RNR3, hits give low values
  normalized growth: 0.9
Locus YIL073C, strain SPO22, hits give low values
  normalized growth: 1.59 [resistant] (active)
Locus YIL125W, strain kgd1, hits give low values
  normalized growth: 1
Locus YIR030C, strain dcg1, hits give low values
  normalized growth: 1.14 [resistant] (active)
Locus YJL092W, strain hpr5, hits give low values
  normalized growth: 0.965
Locus YJL095W, strain BCK1 (second series), hits give low values
  normalized growth: 0.91 (active)
Locus YJL095W, strain BCK1, hits give low values
  normalized growth: 0.91 and 1
Locus YJL115W, strain asf1, hits give low values
  normalized growth: 1.05
Locus YJL129C, strain trk1, hits give low values
  normalized growth: 1.13
Locus YJL134W, strain LCB3, hits give low values
  normalized growth: 0.978
Locus YJL154C, strain vps35, hits give low values
  normalized growth: 0.979
Locus YJL164C, strain tpk1, hits give low values
  normalized growth: 0.952
Locus YJL166W, strain qcr8, hits give low values
  normalized growth: 0.758 (active)
Locus YJL168C, strain set2, hits give low values
  normalized growth: 0.996
Locus YJL187C, strain SWE1 (second series), hits give low values
  normalized growth: 0.903
Locus YJR043C, strain POL32, hits give low values
  normalized growth: 0.929
Locus YJR066W, strain TOR1, hits give low values
  normalized growth: 0.904
